Screening results from PubChem.
Cycloheximide cs: affects cycloheximide protein synthesis inhibition readout, counter-screen | max response, % | actives 12% (n = 300,000) | cell reporter, cycloheximide protein synthesis inhibition counterscreen; in the data active = max response mostly above about 13%, no sharp cut-off; inactive = mostly below about 14%; also: read at 38.3 µM for the half of the compounds with a filed dose; 0% is about no effect
Shiga inhibitor: Shiga toxin inhibition | Vero cells, Shiga toxin protein synthesis inhibition reporter | inhibition, % at 38.7 µM | actives 9.2% (n = 290,000); in the data active = inhibition mostly above about 28%, no sharp cut-off; inactive = mostly below about 43%; also: 0% is about no effect
Tb PYK inh: inhibitors of Trypanosoma brucei pyruvate kinase | Q57TT1 | TbPYK enzyme, Kinase-Glo Plus ATP luminescence, 45 min | Potency, µM (doses to about 76.8 µM), inactives show at the top dose activity, negative = inhibition, actives largely listed as inhibitors | actives 0.12% (n = 410,000) | AID 624173; also: potency is read from the fitted curve at half-maximal effect; % is scaled to controls: 0 for no effect and ±100 for the full control effect; nearly all actives have a fitted effect of over 50% in size
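ADP (130 uM final) triggers the TbPYK reaction after compound addition; incubation is 45 min at room temperature. Kinase-Glo Plus is then added and luminescence imaged. Normalized data are fitted to concentration-effect curves.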
LmPK inhibitor: LmPK (Leishmania mexicana) enzyme inhibition. actives 0.37% (n = 290,000). Potency, µM (doses to about 57.5 µM), for the others: top-dose activity change, negative = inhibition, hits mostly inhibitors. purified LmPK, Kinase-Glo ATP luminescence, 1 h. AID 1721; also: potency is read from the fitted curve at half-maximal effect; % is scaled to controls: 0 for no effect and ±100 for the full control effect
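0.1 nM LmPK, 0.5 mM PEP, 0.1 mM ADP; 50 mM imidazole pH 7.2, 7 mM MgCl2, 50 mM KCl; 1 h RT. Kinase-Glo luminescence readout, normalized to no-enzyme (full inhibition) and uninhibited wells.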
Giardia FBPA inh-1: Giardia lamblia aldolase inhibition; Potency, µM (titrated, usually from 59.6 µM), inactives show top-dose activity, negative = inhibition, hits mostly inhibitors; actives 0.71% (n = 290,000); A8B2U2; purified Giardia FBPA; also: potency is read from the fitted curve at half-maximal effect; % is scaled to controls: 0 for no effect and ±100 for the full control effect; nearly all actives have a fitted effect of over 55% in size
Target sequence (A8B2U2 whole entry, looked up): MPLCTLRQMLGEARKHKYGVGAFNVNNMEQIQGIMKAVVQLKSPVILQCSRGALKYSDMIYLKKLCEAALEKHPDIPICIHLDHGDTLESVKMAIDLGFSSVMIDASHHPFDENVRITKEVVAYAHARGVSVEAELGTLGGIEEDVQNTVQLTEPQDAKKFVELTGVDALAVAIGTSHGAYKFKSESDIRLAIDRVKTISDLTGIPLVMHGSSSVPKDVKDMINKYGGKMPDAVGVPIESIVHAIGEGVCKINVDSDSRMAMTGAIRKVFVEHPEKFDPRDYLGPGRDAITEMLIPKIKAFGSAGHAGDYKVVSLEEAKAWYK
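40 nM FBPA preincubated 10 min at RT with compound (up to 57.5 uM final), then substrate plus GAPDH/TPI/NAD/arsenate coupling and diaphorase/resazurin added. Fluorescence read after 20 min at RT, 525/598 nm.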
RE007 growth inh: less growth of the S. pombe RE007 Vpr strain; S. pombe RE007 Vpr strain, BacTiter-Glo ATP luminescence, 24 h; Potency, µM (top dose mostly 92.2 µM), for inactives: at the highest dose activity change, negative = less growth, usual class: inhibitors; actives 0.21% (n = 360,000); AID 651644; active = well fitted falling curve with a large enough effect; inconclusive = small, poorly fitted or top-dose-only effect; inactive = no such curve, though single readings can be large or run the other way; also: potency is read from the fitted curve at half-maximal effect; % is scaled to controls: 0 for no effect and ±100 for the full control effect; nearly all actives have a fitted effect of over 50% in size
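Fission yeast RE007 carrying one integrated HIV-1 vpr copy, seeded at OD 0.01 in PMG+AL medium with 23 nL pinned compound. Grown 24 h at 30 degrees; viability read by BacTiter-Glo luminescence after 5 min.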
Giardia growth: blocks growth of Giardia lamblia trophozoites; Giardia lamblia trophozoite growth inhibition; Potency, µM (titrated, usually from 57.5 µM), for the others: at the top dose activity change, negative = inhibition, hits mostly inhibitors; actives 5% (n = 1,500); shares compounds with Giardia FBPA inh-1;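 also: potency is read from the fitted curve at half-maximal effect; trophozoites exposed to compound for 48 h at 37 °C; % is scaled to controls: 0 for no effect and ±100 for the full control effect; nearly all actives have a fitted effect of over 70% in size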
Mammalian tox: mammalian cytotoxicity of Giardia aldolase inhibitor hits. shares compounds with Giardia FBPA inh-1. Potency, µM (series often up to 57.5 µM), without a hit: at the top dose viability change, negative = toxicity, actives largely listed as inhibitors. actives 4% (n = 1,500). mammalian cell viability counter-screen, qHTS. AID 2786;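 also: Chinese hamster ovary cells used as mammalian cytotoxicity surrogate; viability measured as cellular ATP by luminescence; potency is read from the fitted curve at half-maximal effect; compound exposure lasted 48 h before reading; % is scaled to controls: 0 for no effect and ±100 for the full control effect; nearly all actives have a fitted effect of over 60% in size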
Giardia FBPA inh-2: confirmation of Giardia fructose-bisphosphate aldolase inhibitors; shares compounds with Giardia FBPA inh-1; purified Giardia aldolase enzyme activity, qHTS; Potency, µM (titrated, usually from 57.5 µM), for the others: at the top dose activity change, negative = inhibition, actives largely listed as inhibitors; actives 5% (n = 1,500); also: potency is read from the fitted curve at half-maximal effect; % is scaled to controls: 0 for no effect and ±100 for the full control effect; nearly all actives have a fitted effect of over 45% in size
Rabbit aldolase: rabbit FBP aldolase inhibition by Giardia aldolase hits; shares compounds with Giardia FBPA inh-1; Rabbit muscle FBPA enzyme inhibition, selectivity counter-screen; actives 4% (n = 1,500); AID 2794; Potency, µM (top dose mostly 57.5 µM), for inactives: at the top dose activity, negative = inhibition, most hits filed as inhibitors; also: potency is read from the fitted curve at half-maximal effect; % is scaled to controls: 0 for no effect and ±100 for the full control effect; nearly all actives have a fitted effect of over 60% in size
Target sequence (P00883 whole entry, looked up): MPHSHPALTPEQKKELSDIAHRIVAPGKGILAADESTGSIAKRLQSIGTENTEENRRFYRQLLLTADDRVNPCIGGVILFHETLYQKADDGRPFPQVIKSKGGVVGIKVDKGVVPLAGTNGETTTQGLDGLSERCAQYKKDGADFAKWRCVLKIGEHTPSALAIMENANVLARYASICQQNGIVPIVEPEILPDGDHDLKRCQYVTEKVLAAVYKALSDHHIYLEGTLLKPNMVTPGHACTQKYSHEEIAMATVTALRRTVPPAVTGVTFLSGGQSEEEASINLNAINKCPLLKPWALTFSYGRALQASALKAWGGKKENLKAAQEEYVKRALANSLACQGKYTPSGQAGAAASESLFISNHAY
GAPDH counter: GAPDH inhibition flagged for Giardia aldolase hits; GAPDH coupling enzyme counterscreen, biochemical, qHTS; actives 6% (n = 1,500); Potency, µM (top dose mostly 57.5 µM), inactives show at the highest dose activity change, negative = inhibition, actives largely listed as inhibitors; shares compounds with Giardia FBPA inh-1; also: potency is read from the fitted curve at half-maximal effect; % is scaled to controls: 0 for no effect and ±100 for the full control effect; nearly all actives have a fitted effect of over 55% in size
The depositor's hits bear a star; [ ] = dose if it differs, or a comment. The sample as a whole holds a higher share of hits than the screen did. Unless noted, calls follow the shape of the dose curve; as a rule, active = well fitted curve in the direction sought with a large enough effect; inconclusive = small, poorly fitted or top-dose-only effect, or another doubt; inactive = no such curve, though single readings can be large; an effect the other way counts as inactive or inconclusive.

Cc1ccc(CNC(=O)c2c(O)nc3ccccn3c2=O)cc1 was read as Tb PYK inh 3%.
Screening Nc1ncnc(Sc2ncccn2)c1[N+](=O)[O-] returned Cycloheximide cs -5, Shiga inhibitor -15, Tb PYK inh -5%, LmPK inhibitor 2%, Giardia FBPA inh-1 18µM*, RE007 growth inh -19%, Giardia growth 5%[10.4 µM], Mammalian tox inconclusive, Giardia FBPA inh-2 4%, Rabbit aldolase -2% and GAPDH counter 18%.
Screening CC1CN(C(=S)NC(=O)c2ccc([N+](=O)[O-])cc2)CC(C)O1 (stereo not given) returned Cycloheximide cs -2, Shiga inhibitor -10, Tb PYK inh -32%, LmPK inhibitor -20%, Giardia FBPA inh-1 20µM*, RE007 growth inh 0%, Giardia growth 5µM*, Mammalian tox 10%, Giardia FBPA inh-2 1%, Rabbit aldolase 14% and GAPDH counter 3%.
`CCCCn1c(NS(=O)(=O)c2ccccc2)c(C(=O)OCC)c2nc3ccccc3nc21` gave Cycloheximide cs 4, Shiga inhibitor -9, Tb PYK inh 2%, LmPK inhibitor -1%, Giardia FBPA inh-1 0.45µM*, RE007 growth inh 0%, Giardia growth -7%[38.3 µM], Mammalian tox -5%, Giardia FBPA inh-2 inconclusive, Rabbit aldolase -25% and GAPDH counter 40µM*.
For C/C(=N\NC(=O)C1CC1)c1cccs1 the results were Cycloheximide cs -3, Shiga inhibitor 5, Tb PYK inh 2%, LmPK inhibitor -1%, Giardia FBPA inh-1 5% and RE007 growth inh 6%.
Screening Oc1ccc(/C=C\c2cc(O)cc(O)c2)cc1 returned Tb PYK inh -12%[33.2 µM] and Giardia FBPA inh-1 6%.
`CCCCc1nc2c(c3c1CC(C)OC3)CN(CCC(C)C)CC2` (stereo not given) gave Giardia FBPA inh-1 -12%[12.9 µM].
For O=c1ccn(C2OC(COP(=O)(O)OP(=O)(O)OP(=O)(O)O)C(O)C2O)c(=O)[nH]1 (stereo not given) the results were Giardia FBPA inh-1 -12%.
For Nc1c([N+](=O)[O-])ccc(Oc2ccccc2)c1Cl the results were Cycloheximide cs 7, Shiga inhibitor 26 and Giardia FBPA inh-1 -20%.
COc1ccc(-n2c(=O)c(-c3ccc(F)cc3)nc3cncnc32)cc1 was read as Giardia FBPA inh-1 9%.
For Cc1cccc(N2CCN(C(=O)Cn3c(-c4cccs4)cc4ccccc43)CC2)c1C the results were Tb PYK inh 3%.
`COC(=O)N(/C=C/c1ccc(OC)cc1)CCc1ccc(OC)c(OC)c1` gave Giardia FBPA inh-1 -1%[12.9 µM].
Screening Nc1nnc(-c2ccco2)s1 returned Cycloheximide cs 19, Shiga inhibitor 15, Tb PYK inh 1%, LmPK inhibitor 4%, Giardia FBPA inh-1 6.3µM*, RE007 growth inh 0%, Giardia growth 5%, Mammalian tox -14%, Giardia FBPA inh-2 1%, Rabbit aldolase 4% and GAPDH counter 1%.
`Cc1cc(NC(=O)CN(C)CCOc2ccccc2)ccc1Br` gave Cycloheximide cs 3, Shiga inhibitor 18, Tb PYK inh 26%, LmPK inhibitor -2%, Giardia FBPA inh-1 16µM*, RE007 growth inh 20%, Giardia growth inconclusive, Mammalian tox 13%, Giardia FBPA inh-2 -9%, Rabbit aldolase 5% and GAPDH counter -4%.
Nc1cccnc1Sc1cccc(Cl)c1 was read as Cycloheximide cs 8, Shiga inhibitor 29, Tb PYK inh -23%, LmPK inhibitor 5%, Giardia FBPA inh-1 1µM*, RE007 growth inh 18µM*, Giardia growth 9%[38.3 µM], Mammalian tox -11%, Giardia FBPA inh-2 -6%, Rabbit aldolase -3% and GAPDH counter -6%.
Screening Cc1ccc(/C=N/n2c(-c3ccccn3)n[nH]c2=S)o1 returned Cycloheximide cs 4, Shiga inhibitor -5, Tb PYK inh inconclusive, LmPK inhibitor 9%, Giardia FBPA inh-1 11µM*, RE007 growth inh 10%, Giardia growth -6%, Mammalian tox 6%, Giardia FBPA inh-2 -6%, Rabbit aldolase 1% and GAPDH counter 2%.
CCOC(=O)C(C(=O)OCC)c1cc(Br)c2noc3c2c1C(=O)c1ccccc1-3 was read as Cycloheximide cs -1, Shiga inhibitor 21, Tb PYK inh -7%, LmPK inhibitor -14%, Giardia FBPA inh-1 0.35µM*, RE007 growth inh inconclusive, Giardia growth -18%, Mammalian tox inconclusive, Giardia FBPA inh-2 inconclusive, Rabbit aldolase inconclusive and GAPDH counter inconclusive.
`O=C(NC(=S)Nc1ccccc1Cl)c1cncc(Br)c1` gave Cycloheximide cs -2, Shiga inhibitor -9, Tb PYK inh -12%, LmPK inhibitor 2%, Giardia FBPA inh-1 6.3µM*, RE007 growth inh -3%, Giardia growth inconclusive, Mammalian tox 27%, Giardia FBPA inh-2 3%, Rabbit aldolase 0% and GAPDH counter -11%.
For CC(=O)c1ccc(NC(=O)c2ccc3c(c2)N(Cc2cccc(Cl)c2)C(=O)c2ccccc2S3(=O)=O)cc1 the results were Tb PYK inh 0%.
COc1ccc(C)cc1NC(=O)C1CCCN(S(=O)(=O)c2ccc3c(c2)oc(=O)n3C)C1 (stereo not given) was read as Tb PYK inh 0%.
